This passage reports binding signal results from paper PMC11006913.

Substitutions are numbered along the chain they refer to.

Holding throughout (experiment): PBM; 200 nM protein, PBS
What all share (conditions): dsDNA, one strand shown

In experiment [1] the target is HESX1 (Homo sapiens, UniProt Q9UBX0 95-180, R165K).
Experiment [2] deals with ALX4 (Homo sapiens, UniProt Q9H161 200-286).
Experiment [3] addresses T1, PAX4 (Homo sapiens, UniProt O43316 9-242, R200K).
T1 sequence: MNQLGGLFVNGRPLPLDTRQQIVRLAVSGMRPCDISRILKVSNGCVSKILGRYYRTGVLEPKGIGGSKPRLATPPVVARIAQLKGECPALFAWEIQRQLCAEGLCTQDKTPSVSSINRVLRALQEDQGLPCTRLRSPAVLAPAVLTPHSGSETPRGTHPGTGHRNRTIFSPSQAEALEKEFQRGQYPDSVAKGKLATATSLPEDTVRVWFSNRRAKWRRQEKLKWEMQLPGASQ

The target of experiment [4] is PRRX1 (Homo sapiens, UniProt P54821 80-166, F113S).
Sequence of PRRX1 (Homo sapiens, UniProt P54821 80-166, F113S) (P54821 80-166 F113S): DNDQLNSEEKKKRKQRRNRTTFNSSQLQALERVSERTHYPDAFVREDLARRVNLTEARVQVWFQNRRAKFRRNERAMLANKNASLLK
Experiment [5] concerns the target T2, PAX4 (Homo sapiens, UniProt O43316 9-242).
T2 sequence: T1 sequence with K192R

The target in experiment [6] is ALX4 (Homo sapiens, UniProt Q9H161 200-286, Q225E).
Sequence of ALX4 (Homo sapiens, UniProt Q9H161 200-286, Q225E) (Q9H161 200-286 Q225E): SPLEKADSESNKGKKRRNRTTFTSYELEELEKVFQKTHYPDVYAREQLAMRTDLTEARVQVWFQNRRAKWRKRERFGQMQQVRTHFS
Experiment [7] addresses HESX1 (Homo sapiens, UniProt Q9UBX0 95-180).
Experiment [8] concerns the target ALX1 (Homo sapiens, UniProt Q15699 118-204, L144V).
Experiment [9] concerns the target ALX3 (Homo sapiens, UniProt O95076 139-225, N203Q).
The target of experiment [10] is T3, PAX4 (Homo sapiens, UniProt O43316 9-242, R200Q).
T3 sequence: T1 sequence with K192Q

Another experiment concerns the target SHOX (Homo sapiens, UniProt O15266 103-189, R173C).
Experiment [11] addresses ALX1 (Homo sapiens, UniProt Q15699 118-204, L144R).
The target in experiment [12] is T4, PAX4 (Homo sapiens, UniProt O43316 9-242, F177V).
T4 sequence: T1 sequence with F169V, K192R

The target in experiment [13] is ALX3 (Homo sapiens, UniProt O95076 139-225).
Sequence of ALX3 (Homo sapiens, UniProt O95076 139-225) (O95076 139-225): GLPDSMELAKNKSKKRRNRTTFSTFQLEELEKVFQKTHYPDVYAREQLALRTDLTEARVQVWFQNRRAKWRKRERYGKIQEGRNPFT
Experiment [14] deals with T5, PAX4 (Homo sapiens, UniProt O43316 9-242, F177Y).
T5 sequence: T1 sequence with F169Y, K192R

The target in experiment [15] is PROP1 (Homo sapiens, UniProt O75360 56-141).
Sequence of PROP1 (Homo sapiens, UniProt O75360 56-141) (O75360 56-141): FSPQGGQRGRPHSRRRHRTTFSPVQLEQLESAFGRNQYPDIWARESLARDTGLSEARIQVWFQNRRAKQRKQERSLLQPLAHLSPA
In experiment [16] the target is HESX1 (Homo sapiens, UniProt Q9UBX0 95-180, R109Q).
Sequence of HESX1 (Homo sapiens, UniProt Q9UBX0 95-180, R109Q) (Q9UBX0 95-180 R109Q): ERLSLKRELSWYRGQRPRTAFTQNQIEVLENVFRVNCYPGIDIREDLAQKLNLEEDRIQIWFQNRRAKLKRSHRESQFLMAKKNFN
Experiment [17] has as its target PROP1 (Homo sapiens, UniProt O75360 56-141, R99H).
The target of experiment [18] is ALX3 (Homo sapiens, UniProt O95076 139-225, L168Q).
Sequence of ALX3 (Homo sapiens, UniProt O95076 139-225, L168Q) (O95076 139-225 L168Q): as the sequence (O95076 139-225) above, with L30Q counted along it
The target of experiment [19] is HESX1 (Homo sapiens, UniProt Q9UBX0 95-180, P111T).
Sequence of HESX1 (Homo sapiens, UniProt Q9UBX0 95-180, P111T) (Q9UBX0 95-180 P111T): as the sequence (Q9UBX0 95-180 R109Q) above, with Q15R, P17T counted along it
For experiment [20], the target named is ALX3 (Homo sapiens, UniProt O95076 139-225, L168V).
Sequence of ALX3 (Homo sapiens, UniProt O95076 139-225, L168V) (O95076 139-225 L168V): as the sequence (O95076 139-225) above, with L30V counted along it
Experiment [21] has as its target PROP1 (Homo sapiens, UniProt O75360 56-141, F88S).
The target in experiment [22] is HESX1 (Homo sapiens, UniProt Q9UBX0 95-180, F115L).
Sequence of HESX1 (Homo sapiens, UniProt Q9UBX0 95-180, F115L) (Q9UBX0 95-180 F115L): as the sequence (Q9UBX0 95-180 R109Q) above, with Q15R, F21L counted along it
In experiment [23] the target is T6, PAX4 (Homo sapiens, UniProt O43316 9-242, R227W).
T6 sequence: T1 sequence with K192R, R219W

In experiment [24] the target is ALX1 (Homo sapiens, UniProt Q15699 118-204).
Sequence of ALX1 (Homo sapiens, UniProt Q15699 118-204) (Q15699 118-204): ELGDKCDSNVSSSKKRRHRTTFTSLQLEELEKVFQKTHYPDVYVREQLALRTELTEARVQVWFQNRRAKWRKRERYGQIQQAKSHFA
Experiment [25] concerns the target ALX3 (Homo sapiens, UniProt O95076 139-225, N203S).
Experiment [26] concerns the target PRRX1 (Homo sapiens, UniProt P54821 80-166).
Experiment [27] deals with HOXA2 (Homo sapiens, UniProt O43364 129-215, R185T).
Sequence of HOXA2 (Homo sapiens, UniProt O43364 129-215, R185T) (O43364 129-215 R185T): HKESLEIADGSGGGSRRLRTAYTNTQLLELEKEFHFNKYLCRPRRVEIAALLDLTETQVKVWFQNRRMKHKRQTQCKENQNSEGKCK
Experiment [28] deals with HOXA2 (Homo sapiens, UniProt O43364 129-215, R185K).
Sequence of HOXA2 (Homo sapiens, UniProt O43364 129-215, R185K) (O43364 129-215 R185K): as the sequence (O43364 129-215 R185T) above, with T57K counted along it
Experiment [29] addresses HOXA2 (Homo sapiens, UniProt O43364 129-215, Y150S).
Experiment [30] has as its target HOXA2 (Homo sapiens, UniProt O43364 129-215).
Experiment [31] has as its target MSX2 (Homo sapiens, UniProt P35548 130-214, R199I).
Experiment [32] deals with MSX2 (Homo sapiens, UniProt P35548 130-214).
Sequence of MSX2 (Homo sapiens, UniProt P35548 130-214) (P35548 130-214): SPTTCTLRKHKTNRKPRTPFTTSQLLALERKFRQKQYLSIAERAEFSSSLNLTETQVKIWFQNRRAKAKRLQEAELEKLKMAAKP
The target of experiment [33] is MSX2 (Homo sapiens, UniProt P35548 130-214, F161Y).
Sequence of MSX2 (Homo sapiens, UniProt P35548 130-214, F161Y) (P35548 130-214 F161Y): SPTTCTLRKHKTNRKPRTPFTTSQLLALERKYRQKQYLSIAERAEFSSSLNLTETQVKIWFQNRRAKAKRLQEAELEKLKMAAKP

Sequence of HESX1 (Homo sapiens, UniProt Q9UBX0 95-180) (Q9UBX0 95-180): as the sequence (Q9UBX0 95-180 R109Q) above, with Q15R counted along it
Sequence of PROP1 (Homo sapiens, UniProt O75360 56-141, F88S) (O75360 56-141 F88S): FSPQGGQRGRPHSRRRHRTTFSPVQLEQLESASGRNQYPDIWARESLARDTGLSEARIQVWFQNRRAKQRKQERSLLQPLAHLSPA
Sequence of HESX1 (Homo sapiens, UniProt Q9UBX0 95-180, R165K) (Q9UBX0 95-180 R165K): as the sequence (Q9UBX0 95-180 R109Q) above, with Q15R, R71K counted along it
Sequence of PROP1 (Homo sapiens, UniProt O75360 56-141, R99H) (O75360 56-141 R99H): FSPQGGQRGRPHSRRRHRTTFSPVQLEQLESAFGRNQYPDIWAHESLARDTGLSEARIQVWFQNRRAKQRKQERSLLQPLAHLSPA
Sequence of ALX1 (Homo sapiens, UniProt Q15699 118-204, L144V) (Q15699 118-204 L144V): as the sequence (Q15699 118-204) above, with L27V counted along it
Sequence of ALX1 (Homo sapiens, UniProt Q15699 118-204, L144R) (Q15699 118-204 L144R): as the sequence (Q15699 118-204) above, with L27R counted along it
Sequence of MSX2 (Homo sapiens, UniProt P35548 130-214, R199I) (P35548 130-214 R199I): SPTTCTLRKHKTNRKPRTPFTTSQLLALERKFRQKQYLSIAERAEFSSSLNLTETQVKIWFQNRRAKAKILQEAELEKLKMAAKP
Sequence of PRRX1 (Homo sapiens, UniProt P54821 80-166) (P54821 80-166): as the sequence (P54821 80-166 F113S) above, with S34F counted along it
Sequence of ALX3 (Homo sapiens, UniProt O95076 139-225, N203S) (O95076 139-225 N203S): as the sequence (O95076 139-225) above, with N65S counted along it
Sequence of ALX3 (Homo sapiens, UniProt O95076 139-225, N203Q) (O95076 139-225 N203Q): as the sequence (O95076 139-225) above, with N65Q counted along it
Sequence of ALX4 (Homo sapiens, UniProt Q9H161 200-286) (Q9H161 200-286): as the sequence (Q9H161 200-286 Q225E) above, with E26Q counted along it
Sequence of HOXA2 (Homo sapiens, UniProt O43364 129-215) (O43364 129-215): as the sequence (O43364 129-215 R185T) above, with T57R counted along it
Sequence of HOXA2 (Homo sapiens, UniProt O43364 129-215, Y150S) (O43364 129-215 Y150S): as the sequence (O43364 129-215 R185T) above, with Y22S, T57R counted along it
Sequence of SHOX (O15266 103-189 R173C): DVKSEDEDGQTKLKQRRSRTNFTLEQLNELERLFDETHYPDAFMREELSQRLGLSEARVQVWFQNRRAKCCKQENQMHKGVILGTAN

With AATTAACC, the binding signal with HESX1 [1] was 11.5 upbm affinity estimate (log intensity, higher = more binding, comparable within an allelic series); with ALX4 [2] it was 13.6 upbm affinity estimate (log intensity, higher = more binding, comparable within an allelic series); with PAX4 [3], 11.6 upbm affinity estimate (log intensity, higher = more binding, comparable within an allelic series); with PRRX1 [4] it was 11 upbm affinity estimate (log intensity, higher = more binding, comparable within an allelic series); with PAX4 [5], 12.1 upbm affinity estimate (log intensity, higher = more binding, comparable within an allelic series); with ALX4 [6], 12.7 upbm affinity estimate (log intensity, higher = more binding, comparable within an allelic series). For the same sequence, the binding signal with HESX1 [7] was 11.5 upbm affinity estimate (log intensity, higher = more binding, comparable within an allelic series); in the experiment with ALX1 [8], 11.3 upbm affinity estimate (log intensity, higher = more binding, comparable within an allelic series); with ALX3 [9], 8.33 upbm affinity estimate (log intensity, higher = more binding, comparable within an allelic series); with PAX4 [10], 11.9 upbm affinity estimate (log intensity, higher = more binding, comparable within an allelic series); in the experiment with SHOX it was 9.27 upbm affinity estimate (log intensity, higher = more binding, comparable within an allelic series); with ALX1 [11] it was 11.2 upbm affinity estimate (log intensity, higher = more binding, comparable within an allelic series). The binding signal with PAX4 [12] is 10.4 upbm affinity estimate (log intensity, higher = more binding, comparable within an allelic series); with ALX3 [13], 12.3 upbm affinity estimate (log intensity, higher = more binding, comparable within an allelic series); in the experiment with PAX4 [14], 10.8 upbm affinity estimate (log intensity, higher = more binding, comparable within an allelic series); in the experiment with PROP1 [15] it was 11.1 upbm affinity estimate (log intensity, higher = more binding, comparable within an allelic series); with HESX1 [16], 8.77 upbm affinity estimate (log intensity, higher = more binding, comparable within an allelic series); with PROP1 [17] it was 10.7 upbm affinity estimate (log intensity, higher = more binding, comparable within an allelic series). Also, the binding signal is 10.3 upbm affinity estimate (log intensity, higher = more binding, comparable within an allelic series) in the experiment with ALX3 [18]; 10.3 upbm affinity estimate (log intensity, higher = more binding, comparable within an allelic series) with HESX1 [19]; 9.89 upbm affinity estimate (log intensity, higher = more binding, comparable within an allelic series) with ALX3 [20]; 7.52 upbm affinity estimate (log intensity, higher = more binding, comparable within an allelic series) in the experiment with PROP1 [21]; 7.7 upbm affinity estimate (log intensity, higher = more binding, comparable within an allelic series) with HESX1 [22]; 10.8 upbm affinity estimate (log intensity, higher = more binding, comparable within an allelic series) with PAX4 [23]. Besides, the binding signal in the experiment with ALX1 [24] was 12.1 upbm affinity estimate (log intensity, higher = more binding, comparable within an allelic series); with ALX3 [25] it was 8.5 upbm affinity estimate (log intensity, higher = more binding, comparable within an allelic series); with PRRX1 [26], 13.2 upbm affinity estimate (log intensity, higher = more binding, comparable within an allelic series).

On to CCGAGGCC, for which the binding signal was 6.48 upbm affinity estimate (log intensity, higher = more binding, comparable within an allelic series) with HESX1 [1]; 6.46 upbm affinity estimate (log intensity, higher = more binding, comparable within an allelic series) with HESX1 [7]; 7.28 upbm affinity estimate (log intensity, higher = more binding, comparable within an allelic series) with HOXA2 [27]; 10.4 upbm affinity estimate (log intensity, higher = more binding, comparable within an allelic series) with HOXA2 [28]; 6.73 upbm affinity estimate (log intensity, higher = more binding, comparable within an allelic series) with PROP1 [15]; 6.41 upbm affinity estimate (log intensity, higher = more binding, comparable within an allelic series) with HESX1 [16]. For the same sequence, the binding signal in the experiment with PROP1 [17] is 6.78 upbm affinity estimate (log intensity, higher = more binding, comparable within an allelic series); with HESX1 [19] it was 6.44 upbm affinity estimate (log intensity, higher = more binding, comparable within an allelic series); with PROP1 [21], 6.47 upbm affinity estimate (log intensity, higher = more binding, comparable within an allelic series); in the experiment with HESX1 [22], 6.42 upbm affinity estimate (log intensity, higher = more binding, comparable within an allelic series); with HOXA2 [29], 10.4 upbm affinity estimate (log intensity, higher = more binding, comparable within an allelic series); with HOXA2 [30] it was 7.27 upbm affinity estimate (log intensity, higher = more binding, comparable within an allelic series).

Regarding AGCCCGCG, the binding signal was 6.57 upbm affinity estimate (log intensity, higher = more binding, comparable within an allelic series) in the experiment with HESX1 [1]; 6.54 upbm affinity estimate (log intensity, higher = more binding, comparable within an allelic series) in the experiment with HESX1 [7]; 6.6 upbm affinity estimate (log intensity, higher = more binding, comparable within an allelic series) with HESX1 [16]; 6.57 upbm affinity estimate (log intensity, higher = more binding, comparable within an allelic series) in the experiment with HESX1 [19]; 6.48 upbm affinity estimate (log intensity, higher = more binding, comparable within an allelic series) with HESX1 [22].

Consider ACGCCTCG, for which the binding signal with HESX1 [1] was 6.4 upbm affinity estimate (log intensity, higher = more binding, comparable within an allelic series); with HESX1 [7], 6.35 upbm affinity estimate (log intensity, higher = more binding, comparable within an allelic series); with HESX1 [16], 6.36 upbm affinity estimate (log intensity, higher = more binding, comparable within an allelic series); with HESX1 [19], 6.4 upbm affinity estimate (log intensity, higher = more binding, comparable within an allelic series); with HESX1 [22] it was 6.44 upbm affinity estimate (log intensity, higher = more binding, comparable within an allelic series).

Turning to CAATATCG, the binding signal with HESX1 [1] was 7.31 upbm affinity estimate (log intensity, higher = more binding, comparable within an allelic series); with HESX1 [7] it was 7.37 upbm affinity estimate (log intensity, higher = more binding, comparable within an allelic series); with HESX1 [16] it was 7.14 upbm affinity estimate (log intensity, higher = more binding, comparable within an allelic series); with HESX1 [19] it was 7.2 upbm affinity estimate (log intensity, higher = more binding, comparable within an allelic series).

For AACTCATA, the binding signal is 7.51 upbm affinity estimate (log intensity, higher = more binding, comparable within an allelic series) with HESX1 [1]; 7.49 upbm affinity estimate (log intensity, higher = more binding, comparable within an allelic series) with HESX1 [7]; 7.12 upbm affinity estimate (log intensity, higher = more binding, comparable within an allelic series) with HESX1 [16]; 7.23 upbm affinity estimate (log intensity, higher = more binding, comparable within an allelic series) with HESX1 [19].

Turning to TGGCGCCA, the binding signal is 6.38 upbm affinity estimate (log intensity, higher = more binding, comparable within an allelic series) in the experiment with HESX1 [1]; 6.62 upbm affinity estimate (log intensity, higher = more binding, comparable within an allelic series) in the experiment with HESX1 [7]; 6.34 upbm affinity estimate (log intensity, higher = more binding, comparable within an allelic series) in the experiment with HESX1 [16]; 6.49 upbm affinity estimate (log intensity, higher = more binding, comparable within an allelic series) with HESX1 [19]; 6.34 upbm affinity estimate (log intensity, higher = more binding, comparable within an allelic series) with HESX1 [22].

On to GAAGGAGC, for which the binding signal in the experiment with HESX1 [1] was 6.42 upbm affinity estimate (log intensity, higher = more binding, comparable within an allelic series); with HESX1 [7], 6.37 upbm affinity estimate (log intensity, higher = more binding, comparable within an allelic series); in the experiment with PROP1 [15], 6.66 upbm affinity estimate (log intensity, higher = more binding, comparable within an allelic series); with HESX1 [16], 6.46 upbm affinity estimate (log intensity, higher = more binding, comparable within an allelic series); with PROP1 [17] it was 6.54 upbm affinity estimate (log intensity, higher = more binding, comparable within an allelic series); with HESX1 [19], 6.42 upbm affinity estimate (log intensity, higher = more binding, comparable within an allelic series). In addition, the binding signal with PROP1 [21] is 6.62 upbm affinity estimate (log intensity, higher = more binding, comparable within an allelic series); in the experiment with HESX1 [22], 6.55 upbm affinity estimate (log intensity, higher = more binding, comparable within an allelic series).

With AGTAATTG, the binding signal in the experiment with HESX1 [1] is 11.8 upbm affinity estimate (log intensity, higher = more binding, comparable within an allelic series); with HESX1 [7], 12 upbm affinity estimate (log intensity, higher = more binding, comparable within an allelic series); with MSX2 [31], 12.5 upbm affinity estimate (log intensity, higher = more binding, comparable within an allelic series); in the experiment with ALX1 [8], 11.4 upbm affinity estimate (log intensity, higher = more binding, comparable within an allelic series); in the experiment with ALX1 [11], 10.9 upbm affinity estimate (log intensity, higher = more binding, comparable within an allelic series); with MSX2 [32], 13.7 upbm affinity estimate (log intensity, higher = more binding, comparable within an allelic series). The binding signal with HESX1 [16] was 8.47 upbm affinity estimate (log intensity, higher = more binding, comparable within an allelic series); with PROP1 [17], 11 upbm affinity estimate (log intensity, higher = more binding, comparable within an allelic series); with HESX1 [19], 10.3 upbm affinity estimate (log intensity, higher = more binding, comparable within an allelic series); with MSX2 [33] it was 13.4 upbm affinity estimate (log intensity, higher = more binding, comparable within an allelic series); with HESX1 [22], 7.48 upbm affinity estimate (log intensity, higher = more binding, comparable within an allelic series); in the experiment with ALX1 [24] it was 12 upbm affinity estimate (log intensity, higher = more binding, comparable within an allelic series).
